# In the supplement of paper PMC6555819:
# Tests used:
# Assay in all cases: PBM binding z-score (relative to random genomic background probes); higher = stronger binding; sequences stand for … in GC…GCGATTGACAGCGTAGAATGAAGG
# [1] = system: FXR:RXRa (NR concentration 270 nM, RXRa partner concentration 90 nM)
# Summary of the method: (§1)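 Binding buffer was PBS pH 7.4 with 2% milk, 0.02% Triton X-100, 1 mM DTT, 0.2 mg/mL BSA and 0.4 mg/ml salmon testes DNA. In it, ligand-free nuclear receptor dimers were incubated 1 h on custom Agilent 4×180K protein-binding microarrays carrying double-stranded probes. Antibodies against each partner (one per run) detected binding, and z-scores were calculated against random background probes after regression normalization of scanned fluorescence.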
# [2] = system: LXRa:RXRa (NR concentration 270 nM, RXRa partner concentration 90 nM)
# Summary of the method: as §1
# [3] = system: LXRa homodimer (NR concentration 270 nM)
# Summary of the method: as §1
# [4] = system: LXRb:RXRa (NR concentration 270 nM, RXRa partner concentration 90 nM)
# Summary of the method: as §1
# [5] = system: LXRb homodimer (NR concentration 270 nM)
# Summary of the method: as §1
# [6] = system: PPARa:RXRa (NR concentration 270 nM, RXRa partner concentration 90 nM)
# Summary of the method: as §1
# [7] = system: PPARg:RXRa (NR concentration 180 nM, RXRa partner concentration 90 nM)
# Summary of the method: as §1
# [8] = system: PPARg:RXRa 270nM:90nM, anti-RXR (NR concentration 270 nM, RXRa partner concentration 90 nM)
# Summary of the method: as §1
# [9] = system: PPARg:RXRa 30nM:10nM, anti-RXR (NR concentration 30 nM, RXRa partner concentration 10 nM)
# Summary of the method: as §1
# [10] = system: PPARg:RXRa 90nM:30nM, anti-RXR (NR concentration 90 nM, RXRa partner concentration 30 nM)
# Summary of the method: as §1
Sequence,PBM binding z-score [1],PBM binding z-score [2],PBM binding z-score [3],PBM binding z-score [4],PBM binding z-score [5],PBM binding z-score [6],PBM binding z-score [7],PBM binding z-score [8],PBM binding z-score [9],PBM binding z-score [10]
CCTATTAGGTGACCATAAGGGCAACCGAAGCTCG,0.883,0.519,-0.266,0.209,-0.299,1.81,1.73,1.56,0.344,0.657
CAAACTAGGTCACGAAAGGTCAAAGGCGAATGAC,7.72,8.23,7.26,7.15,2.21,6.78,10.6,8.54,7.17,8.65
AATACTGGGTCATCGTAGGCCAGAGTACGCACAG,3.75,4.06,1.07,2.04,0.0752,4.49,6.86,5.4,3.02,4.86
GCGACTGAGGCATCAGCAGGTTACCATAACTTAA,-0.539,-0.504,-0.511,-0.382,-0.493,-0.272,0.31,-0.607,-0.469,-0.443
TCATATAGGTAATACAGGCGAAAGTCGGCATCTA,0.743,0.759,0.19,0.501,-0.147,1.06,0.851,2.29,4.01,3.08
CTCGAAAGTTCGGTTGAGGTGAGTATACGGATAA,0.279,0.2,-0.166,0.297,-0.341,0.506,-0.114,0.109,-0.0109,0.125
ATCTCTAGGTAAGAGTCAGTTCAGTGAAGAACGC,0.322,0.41,0.44,0.262,0.685,0.413,0.239,1.03,0.45,0.958
TCATATAGGTAAAGGTGGAAGTCGAACGATATGA,0.695,0.507,0.313,0.415,0.0945,1.93,2.54,3.54,4.18,3.93
TCTATTTGGTCACGGAGGTCACACACGACGGGTA,3.93,3.92,3.39,3.88,2.63,4.23,4.04,4.8,4.57,4.77
AGATCGAGGGCAATGAGTTGATAGCACGGGTGGC,0.45,0.121,-0.246,-0.143,-0.369,1.14,1.16,0.568,0.0147,0.283
CGAACGAGGGCATGTGTTGATAGCAAATGCCGAT,0.387,0.273,-0.286,0.11,-0.807,1.05,1.15,1.14,0.0411,0.632
TCTATTTGGTCAAAGGTCACACACTCGAAATGCG,6.32,5.68,4.22,5.83,3.24,6.7,10.6,9.27,9.35,10.1
